In all, about 290,000 compounds went through this assay and about 160 (0.055%) were called active. Shown is part of a subset that was picked to be rich in actives. Unmarked numbers belong to inactive results. No stated cut-off is given here; in the data, active means inhibition above about 50%; inactive means the rest.
target: Tyrosine-protein phosphatase non-receptor type 22 (Homo sapiens) (UniProt Q9Y2R2); assay: PTPN22 lymphoid phosphatase activity blockers – biochemical, fluorescence intensity, uHTS (AID 1779); settings: recombinant LYP phosphatase, at 11.5 µM, active compounds read high;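 further: plate controls were vehicle with enzyme for no effect and no enzyme for full effect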
Sequence (Q9Y2R2 whole entry, looked up): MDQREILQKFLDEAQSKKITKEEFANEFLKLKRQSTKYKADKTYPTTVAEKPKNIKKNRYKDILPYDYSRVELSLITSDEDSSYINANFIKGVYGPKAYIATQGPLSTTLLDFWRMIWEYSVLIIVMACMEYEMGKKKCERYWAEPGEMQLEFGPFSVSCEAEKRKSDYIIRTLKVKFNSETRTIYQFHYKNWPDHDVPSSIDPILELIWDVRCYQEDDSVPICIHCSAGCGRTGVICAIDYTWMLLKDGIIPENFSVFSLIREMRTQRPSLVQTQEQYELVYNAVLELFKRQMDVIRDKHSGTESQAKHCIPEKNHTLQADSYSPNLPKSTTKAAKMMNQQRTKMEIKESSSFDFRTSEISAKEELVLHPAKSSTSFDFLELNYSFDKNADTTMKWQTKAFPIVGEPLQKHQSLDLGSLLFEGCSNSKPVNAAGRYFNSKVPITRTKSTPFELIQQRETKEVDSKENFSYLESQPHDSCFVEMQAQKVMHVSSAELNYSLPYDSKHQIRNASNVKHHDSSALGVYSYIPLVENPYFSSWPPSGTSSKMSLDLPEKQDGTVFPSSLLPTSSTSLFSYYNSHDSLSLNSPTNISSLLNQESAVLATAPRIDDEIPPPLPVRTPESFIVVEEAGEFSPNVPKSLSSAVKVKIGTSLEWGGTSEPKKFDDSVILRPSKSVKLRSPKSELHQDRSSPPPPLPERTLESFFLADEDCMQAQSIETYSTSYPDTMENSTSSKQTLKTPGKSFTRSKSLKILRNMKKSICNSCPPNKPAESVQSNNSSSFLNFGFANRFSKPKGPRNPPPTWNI

First: Cc1ccc(C(=O)N/N=C\c2cccs2)cn1
Second: CN(C)/C=N/NC(=O)c1ccccc1
The inhibition of the first is higher: 1.2% for the first, -9.5% for the second.

Compared with `Cc1nnc(C)n1/N=C/c1ccccc1`, `COc1cc(/C=N/n2c(-c3ccccc3)n[nH]c2=S)cc(OC)c1OC` is higher in inhibition: -11% for the first, -1.8% for the second.

Compared with `CNc1nc(N)nc(-c2cc(Cl)ccc2OC)n1`, `CCNc1nc(N)nc(-c2cc(Cl)ccc2OC)n1` is higher in inhibition: -4% for the first, -2.6% for the second.

First: Cc1ccc(/C(O)=C2/C(=O)C(=O)N(CCN3CCOCC3)C2c2cccnc2)cc1 (stereo unspecified)
Second: COc1ccc(NC(=O)CC2C(=O)N(Cc3ccccc3)C(=S)N2CCN2CCOCC2)cc1 (stereo unspecified)
The inhibition of the first is lower: -3.8% for the first, -3.6% for the second.

Going from `C=CCC(C(=O)OC)(C(=O)OC)c1ccccc1[N+](=O)[O-]` to `COC(=O)N/N=C(\C)c1ccccc1OC(F)F`, the inhibition rises from -9.5% to -1.7%.

Going from `COc1cc(/C=N\NC(=O)c2ccc(-c3ccccc3)cc2)ccc1OCC(N)=O` to `CCOc1cc(/C=N\NC(=O)c2ccc(NC(=O)C(C)(C)C)cc2)ccc1OC(=O)c1ccc(C)cc1`, the inhibition falls from 3.2% to -4%.

First: Cc1cc2c(N=O)c(NO)ccc2[nH]1
Second: Cc1ccnc(NCc2c(O)ccc3ccccc23)c1
The inhibition of the first is higher: -4.6% for the first, -11.3% for the second.

Going from `Cc1nn(Cc2cccc(C(=O)NCC(C)C)c2)c(C)c1Br` to `CCCNC(=O)c1cccc(Cn2nc(C)c(Br)c2C)c1`, the inhibition falls from -3.3% to -5.3%.

Compared with `COc1ccc(-c2cc(C(=O)NCCc3ccc(S(N)(=O)=O)cc3)c3ccccc3n2)cc1`, `O=C(O)c1ccccc1NC(=O)c1cc(-c2ccccc2)nc2ccccc12` is lower in inhibition: -2.5% for the first, -12.6% for the second.

First: Cc1nnc(SCC(=O)NC(=O)Nc2ccc3c(c2)OCCO3)n1N
Second: CSc1nsc(SCC(=O)Nc2cccc(NC(C)=O)c2)n1
The inhibition of the first is lower: -13% for the first, -3.8% for the second.

Going from `N=c1c(S(=O)(=O)c2ccc(Br)cc2)cc2c(=O)n3ccccc3nc2n1Cc1ccccc1` to `COCCn1c(=N)c(S(=O)(=O)c2ccc(F)cc2)cc2c(=O)n3ccccc3nc21`, the inhibition falls from -5.4% to -34.1%.

Compared with `Cc1cc(N2C(=O)C(O)=C(C(=O)c3cc4ccccc4o3)C2c2ccc(Br)cc2)no1` (stereo unspecified), `CC(=O)Nc1ccc(NC(=O)c2c(-c3ccccc3Cl)noc2C)c(C)c1` is lower in inhibition: 2.4% for the first, -11.5% for the second.

First: OCCOCCn1c(-c2ccccc2)nc(=S)c2c1CCCC2
Second: O=C(NCCCN1CCCC1=O)c1csc2ccccc12
The inhibition of the first is higher: -2.3% for the first, -6.7% for the second.

First: O=C(CCc1c[nH]c2ccccc12)OCc1cccc([N+](=O)[O-])c1
Second: O=C(O)CCC(=O)Nc1ccccc1C(=O)NCCc1ccccc1
The inhibition of the first is lower: -6% for the first, 2.9% for the second.

Going from `COc1ccc(/C=N/NC(=O)COc2ccc3ccccc3c2)c(C(=O)O)c1OC` to `COc1ccc(/C=N\NC(=O)COc2ccccc2)c(C(=O)O)c1OC`, the inhibition rises from -2.9% to 2.3%.

Compared with `CCc1nc(CNC(=O)c2cc(OC)c(OC)c(OC)c2)no1`, `COc1c(C)cc(C(=O)C2CCCN(C(=O)c3csc(C)n3)C2)cc1C` (stereo unspecified) is lower in inhibition: -4.2% for the first, -11.3% for the second.

First: O=C(NC(=S)Nc1ccc(S(=O)(=O)Nc2nccs2)cc1)C1CC1
Second: CC1Cc2ccccc2N1CC(=O)Nc1ccc(S(N)(=O)=O)cc1 (stereo unspecified)
The inhibition of the first is higher: 1% for the first, -7.9% for the second.

Going from `COc1cccc(N(C(=O)Cn2nnc(-c3ccc(Cl)cc3)n2)C(C(=O)NCC2CCCO2)c2ccc(C)cc2)c1` (stereo unspecified) to `CCOC(=O)c1c(-c2ccc(C)cc2)csc1NC(=O)c1cccc(N2C(=O)CCC2=O)c1`, the inhibition rises from -1.9% to 1%.

Going from `CCCCOc1ccc(N(CC(=O)NC(C)C)C(=O)CCC(=O)Nc2ccccn2)cc1` to `CCOc1ccc(N(CC(=O)NC(C)C)C(=O)CCC(=O)Nc2ccccn2)cc1`, the inhibition rises from -3.4% to 2.9%.

First: O=C(NCCCN1CCCC1=O)c1cccs1
Second: CCCS(=O)(=O)N1CCc2ccc(NC(=O)C3CCCO3)cc2C1 (stereo unspecified)
The inhibition of the first is higher: 2.8% for the first, -11.2% for the second.

Compared with `C=CCSc1nc2sc(-c3ccccc3)cc2c(=O)n1N`, `CC(=O)NNc1ncnc2c1cnn2-c1ccccc1` is higher in inhibition: -7.2% for the first, 1.3% for the second.

Compared with `CCOC(=O)N1CCN(C(=O)C(CC)n2nc(C)c3sc4ccccc4c3c2=O)CC1` (stereo unspecified), `O=C(c1ccccc1)N1CCN(C(=O)c2cccnc2)CC1` is lower in inhibition: 4.4% for the first, -0.5% for the second.

First: Brc1cc2c(cc1CN1CCc3ccccc3C1)OCO2
Second: OCC1(CCc2ccccc2)CCN(Cc2cc(Cl)ccc2O)CC1
The inhibition of the first is higher: -4.6% for the first, -10.5% for the second.

Going from `O=C1CC(c2ccccc2)CN1C(=O)c1cccnc1` (stereo unspecified) to `Cc1ccc2c(c1)N(C(=O)CCC(=O)NCc1ccccc1)CC(C)O2` (stereo unspecified), the inhibition rises from -10.4% to -6.7%.

Going from `CCOC(=O)c1c(-c2cccc3ccccc23)csc1NC(=O)C1C2CCC(O2)C1C(=O)O` (stereo unspecified) to `CCOC(=O)c1c(-c2ccc(-c3ccccc3)cc2)csc1NC(=O)C1C2CCC(O2)C1C(=O)O` (stereo unspecified), the inhibition rises from 4.2% to 20.8%.

First: CC(=O)c1ccc(N2CCN(C(=O)CCN3C(=S)NC(C)(C)CC3C)CC2)cc1 (stereo unspecified)
Second: CCN1C(=O)C(CC(=O)Nc2ccc(OC)cc2)N(CCN2CCOCC2)C1=S (stereo unspecified)
The inhibition of the first is higher: 1% for the first, -9.2% for the second.

Compared with `Cc1cc(C)n(C(C)CNS(=O)(=O)c2ccccc2)n1` (stereo unspecified), `CC1Cc2ccccc2N1CC(=O)Nc1ccc(S(=O)(=O)N(C)C)cc1` (stereo unspecified) is higher in inhibition: -6.8% for the first, 0.3% for the second.

Going from `O=C(Nc1ccccc1C(=O)NCCc1ccccc1)c1ccco1` to `COCCNC(=O)c1c(CSc2ccccc2)noc1C(=O)NCc1ccccc1`, the inhibition falls from -1.8% to -2.5%.

Going from `CCNC(=S)N/N=C(\C)c1ccc2ccccc2c1OC(F)F` to `Cc1c(C(=O)NNC(=S)NCc2ccc(Cl)cc2)oc2ccccc12`, the inhibition falls from 4% to -1.3%.

Compared with `COC(=O)C(C)n1cnc2c(nnn2-c2ccc(C)cc2)c1=O` (stereo unspecified), `Cc1ccc2c(c1)N(C(=O)CCC(=O)NCc1cccc(Cl)c1)CC(C)O2` (stereo unspecified) is higher in inhibition: -13% for the first, -4% for the second.

First: CN(C(=O)COc1cc(C(F)(F)F)nn1C)c1ccccc1
Second: CC(NC(=O)CN1CCN(c2ccccc2F)CC1)c1ccccc1 (stereo unspecified)
The inhibition of the first is lower: -13.5% for the first, -13% for the second.

`CC(C)Cn1c(-c2ccco2)n[nH]c1=S` and `CSc1nsc(SCC(=O)Nc2cccc(C(=O)O)c2)n1` are the same in inhibition: -1.3% for the first, -1.3% for the second.

Compared with `CN(C)S(=O)(=O)N1CCc2ccc(NC(=O)C3CCCO3)cc2C1` (stereo unspecified), `COc1ccc(Cl)cc1NC(=S)N1CCCC1` is higher in inhibition: -10.7% for the first, -2% for the second.

Compared with `O=C(c1c(F)cccc1F)N1CCC(O)(c2cccnc2)CC1`, `Fc1ccccc1Cn1nnc2c(NCCc3ccccn3)ncnc21` is higher in inhibition: -8.4% for the first, -5.2% for the second.

First: COc1ccc(NC(=O)CS(=O)CC(=O)NCC2OCCc3ccccc32)cc1 (stereo unspecified)
Second: CCc1ccc(NC(=O)CS(=O)CC(=O)NCC2OCCc3ccccc32)cc1 (stereo unspecified)
The inhibition of the first is higher: -5.2% for the first, -6.3% for the second.

First: COC(=O)CCCC1=CC2=C(c3ccccc3)C(=O)C(C)(OC(=O)C3CCCC3)C(=O)C2=CN1CCN1CCOCC1 (stereo unspecified)
Second: COC(=O)CCCC1=CC2=C(c3ccccc3)C(=O)C(C)(OC(=O)C3CCCC3)C(=O)C2=CN1CC1CC1 (stereo unspecified)
The inhibition of the first is higher: -3.1% for the first, -6.7% for the second.

Going from `CO/C([O-])=N/c1c[n+](-c2ccc(Cl)cc2)no1` to `CCN(CC)C(=O)c1sc(NC(=O)Cc2ccccc2)c(C#N)c1C`, the inhibition falls from -3.1% to -7.8%.

First: O=C1C2C(C(=O)N1/N=C/c1ccc([N+](=O)[O-])o1)C1C=CC2C12CC2 (stereo unspecified)
Second: O=C1C2C(C(=O)N1/N=C/c1cc([N+](=O)[O-])ccc1O)C1C=CC2C12CC2 (stereo unspecified)
The inhibition of the first is lower: -11.3% for the first, 0.1% for the second.

Compared with `COc1cc(/C=C/C(=O)OCC(=O)c2c(N)n(C)c(=O)n(C)c2=O)ccc1O`, `CC1(NC(=O)CC[N+](C)(C)CCO)CS(=O)(=O)CC1S(=O)(=O)[O-]` (stereo unspecified) is lower in inhibition: 2.2% for the first, 0.6% for the second.

Compound `CCCC[N+](C)(C)CCC(=O)NC(C)(C)CS(=O)(=O)[O-]` has an inhibition of -4.3%.

In the case of `COc1ccc(Cl)cc1-c1nc(N)nc(NC2CCCCC2)n1`, the inhibition is reported as 58.1% (active).
With `Cc1nn(Cc2cccc(C(=O)NC34CC5CC(CC(C5)C3)C4)c2)c(C)c1Br` the inhibition was 94.4% (active).
In the case of `COCCn1c(=N)c(S(=O)(=O)c2ccc(Br)cc2)cc2c(=O)n3ccccc3nc21`, the inhibition is reported as 67.5% (active).
In the case of `COc1ccc(OCC(=O)N/N=C/c2ccc(OC)c(OC)c2C(=O)O)cc1`, the inhibition is reported as 53.1% (active).
`COc1ccc(N(CC(=O)NC(C)C)C(=O)CCC(=O)Nc2ccccn2)cc1` was tested, and the inhibition was 67.8% (active).
For `Cc1cc(C(=O)NCCCN2CCCC2=O)cs1`, the inhibition was 75.4% (active).
`O=C1CCC(c2ccccc2)N1C(=O)c1cccnc1` (stereo unspecified) was tested, and the inhibition was 87.4% (active).
`CCCOC(=O)c1c(-c2ccc(C)cc2C)csc1NC(=O)C1C2CCC(O2)C1C(=O)O` (stereo unspecified) was tested, and the inhibition was 66.6% (active).
In the case of `NC(=O)Nc1ccccc1C(=O)NCCc1ccccc1`, the inhibition is reported as 65% (active).
In the case of `O=C(CC1C(=O)N(Cc2ccccc2)C(=S)N1CCN1CCOCC1)Nc1ccc(F)cc1` (stereo unspecified), the inhibition is reported as 74.9% (active).
With `COC(=O)N/N=C(\C)c1ccc2ccccc2c1OC(F)F` the inhibition was 68% (active).
`CC1Cc2ccccc2N1CC(=O)Nc1cccc(S(N)(=O)=O)c1` (stereo unspecified) was tested, and the inhibition was 52.1% (active).
With `CS(=O)(=O)N1CCc2ccc(NC(=O)C3CCCO3)cc2C1` (stereo unspecified) the inhibition was 73.9% (active).
`O=C(CS(=O)CC(=O)Nc1ccc(Cl)cc1)NCC1OCCc2ccccc21` (stereo unspecified) was tested, and the inhibition was 52.3% (active).
`CSc1nsc(SCC(=O)Nc2cccc(C(C)=O)c2)n1` was tested, and the inhibition was 52.6% (active).
With `O=C1C2C(C(=O)N1/N=C/c1cccc([N+](=O)[O-])c1)C1C=CC2C12CC2` (stereo unspecified) the inhibition was 51.6% (active).
For `Cc1ccc2c(c1)N(C(=O)CCC(=O)NCc1cccc(Br)c1)CC(C)O2` (stereo unspecified), the inhibition was 90.4% (active).
